Here are results for 34 compounds from PubChem BioAssay (Tox21).

“And” between values parts separate entries of the source, which are not always exact repeats. Equal values may be shown once. The source holds several records for some structures; these can differ, active in one and inactive in another. The source made the active and inactive calls. Unless noted, calls follow the shape of the dose curve; as a rule, active = well fitted curve in the direction sought with a large enough effect in the repeat runs; inconclusive = weak or mixed curves; inactive = no such curve, though single readings can be large; an effect the other way counts as inactive or inconclusive.
% is scaled to controls: 0 for no effect and ±100 for the full control effect; potency is read from the fitted curve at half-maximal effect.

For one experiment, the target named is Estrogen receptor (Homo sapiens) (UniProt P03372). As to the kind of experiment: qHTS assay to identify small molecule agonists of the estrogen receptor alpha (ER-alpha) signaling pathway (AID 743075; calls by dose curve;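 also: HEK293 GripTite cells with ER-alpha and UAS-driven beta-lactamase reporter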). To be noted: HEK293 ER-alpha-UAS-bla, beta-lactamase FRET ratio, 18 h; series mostly up to 70.1 µM; activation: at the top concentration. A general note: In qHTS, concentration-response curves come from the screen itself.
Chain of Estrogen receptor (Homo sapiens) (P03372 whole entry, looked up): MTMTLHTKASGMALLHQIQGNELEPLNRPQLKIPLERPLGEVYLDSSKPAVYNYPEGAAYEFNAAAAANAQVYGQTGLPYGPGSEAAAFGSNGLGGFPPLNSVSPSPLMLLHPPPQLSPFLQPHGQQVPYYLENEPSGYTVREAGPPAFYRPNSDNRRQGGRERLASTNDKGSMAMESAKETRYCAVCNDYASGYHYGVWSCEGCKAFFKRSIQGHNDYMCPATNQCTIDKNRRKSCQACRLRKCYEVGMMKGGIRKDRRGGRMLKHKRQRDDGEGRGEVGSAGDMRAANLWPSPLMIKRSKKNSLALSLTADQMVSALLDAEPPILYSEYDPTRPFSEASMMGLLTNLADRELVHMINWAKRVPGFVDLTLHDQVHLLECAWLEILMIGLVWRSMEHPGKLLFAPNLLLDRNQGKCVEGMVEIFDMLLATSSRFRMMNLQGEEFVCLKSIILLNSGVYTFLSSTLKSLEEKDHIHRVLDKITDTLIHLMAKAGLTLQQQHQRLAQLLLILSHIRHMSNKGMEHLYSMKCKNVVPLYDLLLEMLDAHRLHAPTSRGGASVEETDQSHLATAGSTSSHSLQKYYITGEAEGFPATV
For the compound `BrCCCCBr`, the “activation” value was -1.9% (inactive).

On to `COC(=O)C(Br)CBr` (stereo not given), for which the “activation” value is -1.78% (inactive).

`N#Cc1ccc(Cl)cc1`: the “activation” value is 1.57% (inactive).

Regarding `CCN(C)N=O`, the “activation” value is 0.262% (inactive).

For the compound `ClCc1ccccc1`, the “activation” value was -1.4% (inactive).

On to `CCOP(=O)(OCC)O/C(=C/Cl)c1ccc(Cl)cc1Cl`, for which the Potency result was “inactive”.

As for `C=CCC1([C@H](C)CCC)C(=O)NC(=O)NC1=O`, the “activation” value is -2.06% (inactive).

Consider `C=CC(C)=O`, for which the “activation” value is -1.42% (inactive).

As to `CCOc1nc(F)cc2nc(S(=O)(=O)Nc3c(Cl)cccc3Cl)nn12`, the “activation” value was -4.52% (inactive).

Consider `C(=NC1CCCCC1)=NC1CCCCC1`, for which the Potency entry was “inactive”.

In the case of `Cn1cc[n+](C)c1` (tested in a mixture with another compound), the “activation” value is -0.698% [at 79.1 µM] (inactive).

For `CNC(C)Cc1ccccc1OC` (stereo not given), the “activation” value is -1.18% (inactive).

Consider `O=[Se]=O`, for which the “activation” value is 7.09% (inactive).

As to `ClCC(Br)CBr` (stereo not given), the “activation” value is -1% (inactive).

As for `CCOP(=S)(OCC)SCn1nnc2ccccc2c1=O`, the Potency was 19.5 µM [inconclusive] (active).

Regarding `CC(O)(CS(=O)(=O)c1ccc(F)cc1)C(=O)Nc1ccc(C#N)c(C(F)(F)F)c1` (stereo not given), the Potency result is “inactive”.

Consider `COc1cc(CC(C)N)cc2c1OCO2` (stereo not given), for which the “activation” value was -2.46% [at 79.1 µM] (inactive).

For the compound `O=C(O)C(F)(F)C(F)(F)C(F)(F)C(F)(F)C(F)(F)C(F)(F)C(F)(F)C(F)(F)C(F)(F)F`, the “activation” value is -1.34% (inactive).

Regarding `COc1c(C(C)(C)C)cc([N+](=O)[O-])c(C)c1[N+](=O)[O-]`, the Potency was 48.6 µM [activator] (active).

Turning to `N#CCc1ccccc1`, the “activation” value is 1.14% [at 79.1 µM] (inactive).

With `CCOP(=O)(OCC)SCCSCC`, the “activation” value was 3.77% (inactive).

The next experiment shares this target. Briefly: qHTS assay to identify small molecule agonists of the estrogen receptor alpha (ER-alpha) signaling pathway using the BG1 cell line (AID 743079). Also: nearly all actives have a fitted effect of over 20% in size. Particulars: BG1Luc4E2 cells, ERE-luciferase agonist, 22 h; series mostly up to 70.3 µM; activation: at the top concentration.
Turning to `BrCCCCBr`, the “activation” value is 11.9% (inactive).

On to `COC(=O)C(Br)CBr` (stereo not given), for which the “activation” value is -2.68% (inactive).

On to `N#Cc1ccc(Cl)cc1`, for which the “activation” value is -1.1% (inactive).

With `CCN(C)N=O`, the “activation” value is 4.1% (inactive).

Consider `ClCc1ccccc1`, for which the “activation” value was -2.07% (inactive).

For `CCOP(=O)(OCC)O/C(=C/Cl)c1ccc(Cl)cc1Cl`, the “activation” value is -23.6% (inactive).

On to `C=CCC1([C@H](C)CCC)C(=O)NC(=O)NC1=O`, for which the “activation” value was -0.253% (inactive).

Turning to `C=CC(C)=O`, the “activation” value was 5.84% (inactive).

Regarding `CCOc1nc(F)cc2nc(S(=O)(=O)Nc3c(Cl)cccc3Cl)nn12`, the “activation” value is -11.2% (inactive).

Regarding `C(=NC1CCCCC1)=NC1CCCCC1`, the Potency is 13.8 µM (active) and inactive.

For `Cn1cc[n+](C)c1` (tested in a mixture with another compound), the “activation” value is -1.27% [at 95 µM] (inactive).

Consider `CNC(C)Cc1ccccc1OC` (stereo not given), for which the “activation” value is -5.28% (inactive).

As for `ClCC(Br)CBr` (stereo not given), the “activation” value was 9.6% (inactive).

As for `CC(O)(CS(=O)(=O)c1ccc(F)cc1)C(=O)Nc1ccc(C#N)c(C(F)(F)F)c1` (stereo not given), the “activation” value was -26.8% (inactive).

As to `COc1cc(CC(C)N)cc2c1OCO2` (stereo not given), the “activation” value was -5.4% [at 95 µM] (inactive).

Take `O=C(O)C(F)(F)C(F)(F)C(F)(F)C(F)(F)C(F)(F)C(F)(F)C(F)(F)C(F)(F)C(F)(F)F`: the “activation” value is 10.9% (inactive).

Turning to `COc1c(C(C)(C)C)cc([N+](=O)[O-])c(C)c1[N+](=O)[O-]`, the “activation” value is -8.81% (inactive).

`N#CCc1ccccc1`: the “activation” value was -1.9% [at 95 µM] (inactive).

System in the next experiment: not listed separately
Briefly: qHTS assay to identify small molecule antagonists of the estrogen receptor alpha (ER-alpha) signaling pathway using the BG1 cell line (AID 743080; calls by dose curve;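 also: BG1 cells stimulated with 17beta-estradiol alongside compound; nearly all actives have a fitted effect of over 25% in size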). To be noted: BG1Luc4E2 ERE-luciferase antagonist mode, luminescence; series mostly up to 70.3 µM; activity change, negative = inhibition: at the top concentration. Summed up: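 BG1Luc4E2, endogenous ER-alpha, 4xERE-luc; 5 d charcoal-stripped FBS, phenol red free; 24 h plating; cpd + 17beta-estradiol 21.5 h, 37 C/5% CO2; CellTiter-Fluor viability 30 min, then ONE-Glo luciferase 30 min RT.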
`BrCCCCBr`: the “activity change, negative = inhibition” value was -2.25% (inactive).

For `COC(=O)C(Br)CBr` (stereo not given), the “activity change, negative = inhibition” value is 8.62% (inactive).

On to `N#Cc1ccc(Cl)cc1`, for which the “activity change, negative = inhibition” value is 3.68% (inactive).

As to `CCN(C)N=O`, the “activity change, negative = inhibition” value was -0.737% (inactive).

Regarding `ClCc1ccccc1`, the “activity change, negative = inhibition” value was 0.0418% (inactive).

In the case of `CCOP(=O)(OCC)O/C(=C/Cl)c1ccc(Cl)cc1Cl`, the Potency is 54.5 µM (active).

On to `C=CCC1([C@H](C)CCC)C(=O)NC(=O)NC1=O`, for which the “activity change, negative = inhibition” value was -0.0352% (inactive).

Consider `C=CC(C)=O`, for which the “activity change, negative = inhibition” value was 10.4% (inactive).

For `CCOc1nc(F)cc2nc(S(=O)(=O)Nc3c(Cl)cccc3Cl)nn12`, the “activity change, negative = inhibition” value was -4.19% (inactive).

As to `O=C(CBr)OCc1ccccc1`, the “activity change, negative = inhibition” value is 1.79% (inactive).

With `C(=NC1CCCCC1)=NC1CCCCC1`, the Potency was 2.45 µM (active) and 2.43 µM (active).

As for `Cn1cc[n+](C)c1` (tested in a mixture with another compound), the “activity change, negative = inhibition” value is -7.89% [at 95 µM] (inactive).

On to `CNC(C)Cc1ccccc1OC` (stereo not given), for which the “activity change, negative = inhibition” value is 2.59% (inactive).

For `ClCC(Br)CBr` (stereo not given), the “activity change, negative = inhibition” value is -0.352% (inactive).

With `CC(O)(CS(=O)(=O)c1ccc(F)cc1)C(=O)Nc1ccc(C#N)c(C(F)(F)F)c1` (stereo not given), the Potency is 29.8 µM (active).

For `COc1cc(CC(C)N)cc2c1OCO2` (stereo not given), the “activity change, negative = inhibition” value is 2.8% [at 95 µM] (inactive).

Turning to `O=C(O)C(F)(F)C(F)(F)C(F)(F)C(F)(F)C(F)(F)C(F)(F)C(F)(F)C(F)(F)C(F)(F)F`, the “activity change, negative = inhibition” value was -4.84% (inactive).

As for `COc1c(C(C)(C)C)cc([N+](=O)[O-])c(C)c1[N+](=O)[O-]`, the “activity change, negative = inhibition” value is -21.2% (inactive).

On to `N#CCc1ccccc1`, for which the “activity change, negative = inhibition” value was -0.184% [at 95 µM] (inactive).

For `CCOP(=O)(OCC)SCCSCC`, the “activity change, negative = inhibition” value was -1.02% (inactive).

System in a further experiment: not listed separately
Briefly: qHTS assay to identify small molecule antagonists of the estrogen receptor alpha (ER-alpha) signaling pathway using the BG1 cell line - cell viability counter screen (AID 743081).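 Also: compound given together with 17beta-estradiol as the ER stimulus; nearly all actives have a fitted effect of over 45% in size.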 Particulars: BG1Luc4E2 viability, CellTiter-Fluor, 22 h; series mostly up to 70.3 µM; activity change, negative = cytotoxicity: at the top concentration.
`O=S(=O)(Cl)c1ccccc1`: the “activity change, negative = cytotoxicity” value is -1.87% [at 95 µM] (inactive).

Take `C#CCOC(C(=O)OCCN(C)C)(c1ccccc1)c1ccccc1`: the “activity change, negative = cytotoxicity” value is -9.66% (inactive).

For `BrCCCCBr`, the “activity change, negative = cytotoxicity” value was 17.4% (inactive).

For the compound `CCn1cc[n+](C)c1`, the Potency result was “inactive”.

In the case of `COC(=O)C(Br)CBr` (stereo not given), the “activity change, negative = cytotoxicity” value is 5.5% (inactive).

Turning to `N#Cc1ccc(Cl)cc1`, the “activity change, negative = cytotoxicity” value is 2.07% (inactive).

Regarding `CCN(C)N=O`, the “activity change, negative = cytotoxicity” value was 10.1% (inactive).

Consider `ClCc1ccccc1`, for which the “activity change, negative = cytotoxicity” value is -3.53% (inactive).

For the compound `CC(C)(C)c1cc([N+](=O)[O-])cc([N+](=O)[O-])c1O`, the Potency is 21.6 µM (active).

On to `CCOP(=O)(OCC)O/C(=C/Cl)c1ccc(Cl)cc1Cl`, for which the Potency result was “inactive”.

As to `C=CCC1([C@H](C)CCC)C(=O)NC(=O)NC1=O`, the “activity change, negative = cytotoxicity” value is 11.8% (inactive).

`C=CCN1CC[C@]23c4c5ccc(O)c4O[C@H]2C(=O)CC[C@@]3(O)[C@H]1C5`: the Potency entry was “inactive”.

For the compound `COc1nn(C(=O)NS(=O)(=O)c2ccccc2OC(F)(F)F)c(=O)n1C`, the “activity change, negative = cytotoxicity” value was 9.43% (inactive).

As for `O=C(O)CC(Cl)C(=O)O` (stereo not given), the “activity change, negative = cytotoxicity” value was -2.01% [at 95 µM] (inactive).

Regarding `O=C1CN=C(c2ccccc2)c2cc(Cl)ccc2N1CC1CC1`, the Potency result is “inactive”.

`C=CC(C)=O`: the “activity change, negative = cytotoxicity” value was -0.743% (inactive).

For `CCOc1nc(F)cc2nc(S(=O)(=O)Nc3c(Cl)cccc3Cl)nn12`, the “activity change, negative = cytotoxicity” value is 4.42% (inactive).

As to `O=C(CBr)OCc1ccccc1`, the “activity change, negative = cytotoxicity” value is -10.6% (inactive).

As for `C=CC(=O)OC(C)(C)C`, the “activity change, negative = cytotoxicity” value was 15.3% (inactive).

Regarding `Cn1cc[n+](C)c1` (tested in a mixture with another compound), the “activity change, negative = cytotoxicity” value was 3.73% [at 95 µM] (inactive).

Take `CNC(C)Cc1ccccc1OC` (stereo not given): the “activity change, negative = cytotoxicity” value was 1.06% (inactive).

`O=[Se]=O`: the Potency was 19.2 µM (active).

Take `ClCC(Br)CBr` (stereo not given): the “activity change, negative = cytotoxicity” value was 6.02% (inactive).

Consider `ClCCCCBr`, for which the “activity change, negative = cytotoxicity” value was -0.721% [at 95 µM] (inactive).

For `CC(O)(CS(=O)(=O)c1ccc(F)cc1)C(=O)Nc1ccc(C#N)c(C(F)(F)F)c1` (stereo not given), the Potency result is “inactive”.

Consider `O=C(O)C(F)(F)C(F)(F)C(F)(F)C(F)(F)C(F)(F)C(F)(F)C(F)(F)C(F)(F)C(F)(F)C(F)(F)F`, for which the “activity change, negative = cytotoxicity” value was 6.38% (inactive).

Take `CCOC(=O)CBr`: the “activity change, negative = cytotoxicity” value was 0.695% [at 95 µM] (inactive).

Turning to `O=C(O)C(F)(F)C(F)(F)C(F)(F)C(F)(F)C(F)(F)C(F)(F)C(F)(F)C(F)(F)C(F)(F)F`, the “activity change, negative = cytotoxicity” value was -4.72% (inactive).

As to `COc1c(C(C)(C)C)cc([N+](=O)[O-])c(C)c1[N+](=O)[O-]`, the “activity change, negative = cytotoxicity” value was 1.63% (inactive).

For the compound `N#CCc1ccccc1`, the “activity change, negative = cytotoxicity” value is -11% [at 95 µM] (inactive).

With `CCOP(=O)(OCC)SCCSCC`, the “activity change, negative = cytotoxicity” value is -2.73% (inactive).
